Results filed as inconclusive are left out. Active and inactive are the calls of the source. Rule for the calls, unless noted: active = hit-call score of the fitted dose curve at least 0.9, where 1 is the maximum; inconclusive = response in the unintended direction; inactive = score below 0.9.

The nature of test [1]: ATG_TAL_CIS: Attagene CIS-FACTORIAL HepG2 Assay for human TAL Basal Promoter (AID 2282966; active = hit-call score of the fitted dose curve at least 0.9, where 1 is the maximum; inactive = score below 0.9;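 note: background control endpoint measuring basal TAL promoter reporter mRNA not a specific factor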). Conditions: HepG2 Attagene cis-factorial TAL promoter reporter; actives raise or lower the signal. The method, boiled down: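 Steps: transfect HepG2 with multiple reporter transcription units; dose 24 h; isolate RNA, reverse-transcribe, PCR-amplify, label with 6-FAM, digest with HpaI; resolve by capillary electrophoresis. Bidirectional fitting against DMSO baseline.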

A short description of test [2]: ATG_TGFb_CIS: Attagene CIS-FACTORIAL HepG2 Assay for human Transforming Growth Factor (TGF) (AID 2282967; active = hit-call score of the fitted dose curve at least 0.9, where 1 is the maximum; inactive = score below 0.9). To be noted: HepG2 Attagene CIS TGFb reporter, mRNA transcription; actives raise or lower the signal. The method, boiled down: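 Transient MRTU transfection of HepG2 (FuGene 6). Dose 24 h. TriZol RNA, oligo(dT) RT, PCR, 6-FAM primer extension, HpaI cut, CE. Bidirectional fit, DMSO = baseline.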

The target of test [3] is Estrogen receptor (Homo sapiens) (UniProt P03372). Kind of test: ATG_ERa_TRANS: Attagene TRANS-FACTORIAL HepG2 Assay for human Estrogen Receptor alpha (ERa) (AID 2282970). Conditions: HepG2 Attagene TRANS ERa GAL4 reporter, mRNA. The gist of the method:
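Multiplexed cell-based reporter format in HepG2: chimeric ERa-Gal4 protein drives GAL4-UAS reporter transcription. Fluorescent reporter mRNA quantified by capillary electrophoresis 24 hours after dosing; endpoint fitted as signal gain against DMSO.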

Test [4] concerns the target X-box-binding protein 1 (Homo sapiens) (UniProt P17861). The experiment in a line: ATG_Xbp1_CIS: Attagene CIS-FACTORIAL HepG2 Assay for human X-box Binding Protein 1 (XBP1) (AID 2282972; active = hit-call score of the fitted dose curve at least 0.9, where 1 is the maximum; inactive = score below 0.9). Conditions: HepG2 XBP1 cis-element reporter, Attagene multiplex; actives raise or lower the signal. The method, boiled down:
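Fluorescence-labelled cDNA fragments from reporter transcripts, separated by capillary electrophoresis, give the signal. Source: HepG2 cells transfected with promoter-driven reporter units, harvested 24 h post-dose. DMSO served as reference for bidirectional curve fitting.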

Test [5] addresses Bile acid receptor (Homo sapiens) (UniProt Q96RI1). The experiment in a line: ATG_FXR_TRANS: Attagene TRANS-FACTORIAL HepG2 Assay for Farnesoid X Receptor (FXR) (AID 2282979).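 Note: hits raise reporter mRNA above DMSO so AC50 marks FXR activation.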 Conditions: HepG2 Attagene TRANS FXR-GAL4 reporter transcription. The gist of the method:
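After 24 h chemical treatment of transfected HepG2 cells, GAL4-UAS reporter transcripts driven by an exogenous FXR-GAL4 fusion were measured by RT-PCR and capillary electrophoresis. Increases over DMSO were fitted.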

Test [6] addresses Oxysterols receptor LXR-alpha (Homo sapiens) (UniProt Q13133). The experiment in a line: ATG_LXRa_TRANS: Attagene TRANS-FACTORIAL HepG2 Assay for human Liver X Receptor alpha (LXRa) (AID 2282980). To be noted: HepG2 Attagene TRANS reporter, LXRa transactivation. The method, boiled down:
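In this multiplexed TRANS system, compounds act on HepG2 cells carrying GAL4-UAS reporter units and a receptor-GAL4 fusion for 24 h. Induced reporter RNA is amplified, fluorescently labelled and sized by capillary electrophoresis, with DMSO as baseline.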

In test [7] the target is Oxysterols receptor LXR-beta (Homo sapiens) (UniProt P55055). The experiment in a line: ATG_LXRb_TRANS: Attagene TRANS-FACTORIAL HepG2 Assay for human Liver X Receptor beta (LXRb) (AID 2282981). Conditions: HepG2 Attagene TRANS GAL4-LXRb reporter, mRNA. The method, boiled down:
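HepG2 cells transiently transfected with multiple reporter transcription units carrying chimeric NR-Gal4 proteins acting on GAL4-UAS reporters; compound exposure 24 h. Reporter mRNA quantified by RT-PCR, 6-FAM labelling, HpaI digestion and capillary electrophoresis; gain of signal versus DMSO.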

Test [8] is described as follows: ATG_M_06_TRANS: Attagene TRANS-FACTORIAL HepG2 Assay for M06 Transcription Factor (Internal Marker) (AID 2282983).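 Note: reporter transcript level by RT-PCR then capillary electrophoresis fluorescence.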 To be noted: HepG2 Attagene TRANS M06 internal marker reporter. The method, boiled down: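 Internal-marker background readout from a multiplexed TRANS reporter system in HepG2; 24 h dosing; mRNA induction quantified by RT-PCR plus capillary electrophoresis fluorescence; DMSO as negative control and baseline.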

Test [9] in a line: ATG_M_32_TRANS: Attagene TRANS-FACTORIAL HepG2 Assay for M32 Transcription Factor (Internal Marker) (AID 2282984).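 Note: transcript level of a background control reporter unit measured by RT-PCR and capillary electrophoresis.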 To be noted: HepG2 Attagene TRANS M32 internal marker reporter. The gist of the method: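 HepG2 cells transiently transfected with multiple GAL4-UAS reporter transcription units, dosed for 24 hours; reporter mRNA quantified by RT-PCR, 6-FAM primer extension, HpaI digestion and capillary electrophoresis. Gain-of-signal fitted versus DMSO baseline; internal background-control marker.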

Test [10] addresses Transcriptional activator Myb (Homo sapiens) (UniProt P10242). The experiment in a line: ATG_Myb_CIS: Attagene CIS-FACTORIAL HepG2 Assay for human Myeloblastosis (Myb) Proto-Oncogene Transcription Factor (AID 2282986; active = hit-call score of the fitted dose curve at least 0.9, where 1 is the maximum; inactive = score below 0.9). To be noted: HepG2 Attagene CIS-FACTORIAL Myb reporter transcription; actives raise or lower the signal. The method, boiled down: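 In this HepG2 transient-transfection format, cis-regulated reporter mRNA is quantified 24 h post-dosing by RT-PCR with capillary electrophoresis, fitted bidirectionally to DMSO baseline.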

Test [11] deals with Nuclear respiratory factor 1 (Homo sapiens) (UniProt Q16656). Kind of test: ATG_NRF1_CIS: Attagene CIS-FACTORIAL HepG2 Assay for human Nuclear Respiratory Factor 1 (NRF1) Orphan Gene (AID 2282987; active = hit-call score of the fitted dose curve at least 0.9, where 1 is the maximum; inactive = score below 0.9). To be noted: HepG2 NRF1 cis-element reporter, Attagene multiplex; actives raise or lower the signal. The method, boiled down:
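Using DMSO as baseline, gain- or loss-of-signal was fitted for reporter mRNA levels in HepG2 cells transiently transfected with cis-regulated reporter units. Samples were taken 24 h after dosing and read by RT-PCR with capillary electrophoresis.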

In test [12] the target is Nuclear receptor subfamily 1 group I member 3 (Homo sapiens) (UniProt Q14994). The experiment in a line: ATG_CAR_TRANS: Attagene TRANS-FACTORIAL HepG2 Assay for human Constitutive Androstane Receptor (CAR) (AID 2282969).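 Note: activators raise reporter mRNA above DMSO so AC50 marks induction.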 To be noted: HepG2 Attagene TRANS-FACTORIAL CAR reporter. The method, boiled down:
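HepG2 cells transiently transfected with multiplexed GAL4-UAS reporter units expressing chimeric NR-Gal4 proteins; compound exposure 24 h. Reporter mRNA measured by RT-PCR, 6-FAM labelling, HpaI digestion and capillary electrophoresis; gain-of-signal fitted against DMSO baseline.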

Test [13] in a line: ATG_M_19_TRANS: Attagene TRANS-FACTORIAL HepG2 Assay for M19 Transcription Factor (Internal Marker) (AID 2282974). Conditions: HepG2 Attagene TRANS-FACTORIAL M19 internal marker reporter. The method, boiled down:
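Using RT-PCR and capillary electrophoresis, reporter mRNA from transiently transfected human HepG2 cells was quantified following 24 h exposure; activity was fitted in the positive direction against DMSO.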

Test [14] can be described thus: ATG_GAL4_TRANS: Attagene TRANS-FACTORIAL HepG2 Assay for GAL4 (Internal Marker) (AID 2282976). To be noted: HepG2 Attagene TRANS GAL4 internal marker reporter. The method, boiled down: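 Liver HepG2 line bearing multiplexed GAL4-UAS reporter constructs; 24 h chemical treatment. Transcripts were quantified as fluorescent fragments on capillary electrophoresis after RT-PCR and HpaI cut, with activity fitted upward from DMSO.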

Test [15] addresses Hepatocyte nuclear factor 4-alpha (Homo sapiens) (UniProt P41235). The experiment in a line: ATG_HNF4a_TRANS: Attagene TRANS-FACTORIAL HepG2 Assay for human Hepatocyte Nuclear Factor 4 alpha (HNF4a) (AID 2282982). To be noted: HepG2 HNF4a transactivation reporter, mRNA readout. The method, boiled down:
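HepG2 cells transiently transfected with multiplexed GAL4-UAS reporter units responsive to chimeric NR-GAL4 proteins; compound exposure 24 h. Reporter mRNA quantified by RT-PCR, 6-FAM labelling, HpaI digestion and capillary electrophoresis; gain of signal versus DMSO baseline.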

For test [16], the target named is Nuclear receptor subfamily 4 group A member 2 (Homo sapiens) (UniProt P43354). The experiment in a line: ATG_NURR1_TRANS: Attagene TRANS-FACTORIAL HepG2 Assay for human Nuclear Receptor Related Protein 1 (NURR1) (AID 2282985). Conditions: HepG2 Attagene TRANS reporter, mRNA readout. The gist of the method: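 HepG2 cells transiently transfected with GAL4-UAS reporter units and chimeric NR-Gal4 constructs; chemical exposure 24 h. Reporter mRNA quantified by RT-PCR, fluorescent labelling and capillary electrophoresis; gain of signal fitted relative to DMSO baseline.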
Sequence of Nuclear receptor subfamily 4 group A member 2 (Homo sapiens) (P43354 whole entry, looked up, the tested form may be a part): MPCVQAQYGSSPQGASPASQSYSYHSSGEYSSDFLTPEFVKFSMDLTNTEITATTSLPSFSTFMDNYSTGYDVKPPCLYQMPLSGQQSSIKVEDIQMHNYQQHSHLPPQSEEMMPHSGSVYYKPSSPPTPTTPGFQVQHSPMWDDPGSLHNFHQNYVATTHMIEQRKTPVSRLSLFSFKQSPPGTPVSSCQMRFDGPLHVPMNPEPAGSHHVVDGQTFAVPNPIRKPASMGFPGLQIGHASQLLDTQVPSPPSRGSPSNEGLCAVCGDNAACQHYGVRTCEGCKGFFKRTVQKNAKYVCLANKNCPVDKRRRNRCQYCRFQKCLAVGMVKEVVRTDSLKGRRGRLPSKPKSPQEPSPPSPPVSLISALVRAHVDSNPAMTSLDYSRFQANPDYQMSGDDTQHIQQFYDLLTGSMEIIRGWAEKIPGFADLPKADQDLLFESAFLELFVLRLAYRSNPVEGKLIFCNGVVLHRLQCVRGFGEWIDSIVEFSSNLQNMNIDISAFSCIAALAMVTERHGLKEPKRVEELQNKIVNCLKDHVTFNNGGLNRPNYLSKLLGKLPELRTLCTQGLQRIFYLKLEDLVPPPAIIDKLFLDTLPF

The target of test [17] is Steroid hormone receptor ERR1 (Homo sapiens) (UniProt P11474). The experiment in a line: ATG_ERRa_TRANS: Attagene TRANS-FACTORIAL HepG2 Assay for human Estrogen-Related Receptor alpha (ERRa) (AID 2282971). To be noted: HepG2 Attagene TRANS reporter, ERRa transactivation. The gist of the method: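 Signal gain relative to DMSO for an ERRa-Gal4 chimeric receptor, read as reporter mRNA by RT-PCR/capillary electrophoresis. Human HepG2 liver cells, transient multiplex reporter transfection, 24 h chemical exposure.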
Sequence of Steroid hormone receptor ERR1 (Homo sapiens) (P11474 whole entry, looked up, the tested form may be a part): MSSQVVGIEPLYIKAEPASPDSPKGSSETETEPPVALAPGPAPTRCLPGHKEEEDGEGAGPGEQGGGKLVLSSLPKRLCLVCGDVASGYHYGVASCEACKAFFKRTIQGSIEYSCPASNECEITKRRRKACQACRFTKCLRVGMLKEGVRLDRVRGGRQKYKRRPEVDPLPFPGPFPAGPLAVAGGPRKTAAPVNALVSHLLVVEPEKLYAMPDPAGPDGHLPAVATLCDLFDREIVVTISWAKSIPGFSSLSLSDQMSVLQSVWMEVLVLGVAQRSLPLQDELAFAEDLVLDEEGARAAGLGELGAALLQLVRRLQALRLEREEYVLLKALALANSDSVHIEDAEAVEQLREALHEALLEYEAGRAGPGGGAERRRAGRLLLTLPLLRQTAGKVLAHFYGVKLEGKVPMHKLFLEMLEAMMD

The target in test [18] is Estrogen-related receptor gamma (Homo sapiens) (UniProt P62508). The experiment in a line: ATG_ERRg_TRANS: Attagene TRANS-FACTORIAL HepG2 Assay for human Estrogen-Related Receptor gamma (ERRg) (AID 2282977).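 Note: hits increase reporter signal over DMSO so potencies reflect activators.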 To be noted: HepG2 Attagene TRANS reporter, ERRg transactivation. The gist of the method: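 HepG2 cells transiently transfected with multiplexed GAL4-UAS reporter units and chimeric NR-Gal4 constructs were exposed to test chemicals for 24 h. Reporter mRNA was measured by RT-PCR, 6-FAM primer extension, HpaI digestion and capillary electrophoresis; gain-of-signal versus DMSO.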

Sequence of Transcriptional activator Myb (Homo sapiens) (P10242 whole entry, looked up): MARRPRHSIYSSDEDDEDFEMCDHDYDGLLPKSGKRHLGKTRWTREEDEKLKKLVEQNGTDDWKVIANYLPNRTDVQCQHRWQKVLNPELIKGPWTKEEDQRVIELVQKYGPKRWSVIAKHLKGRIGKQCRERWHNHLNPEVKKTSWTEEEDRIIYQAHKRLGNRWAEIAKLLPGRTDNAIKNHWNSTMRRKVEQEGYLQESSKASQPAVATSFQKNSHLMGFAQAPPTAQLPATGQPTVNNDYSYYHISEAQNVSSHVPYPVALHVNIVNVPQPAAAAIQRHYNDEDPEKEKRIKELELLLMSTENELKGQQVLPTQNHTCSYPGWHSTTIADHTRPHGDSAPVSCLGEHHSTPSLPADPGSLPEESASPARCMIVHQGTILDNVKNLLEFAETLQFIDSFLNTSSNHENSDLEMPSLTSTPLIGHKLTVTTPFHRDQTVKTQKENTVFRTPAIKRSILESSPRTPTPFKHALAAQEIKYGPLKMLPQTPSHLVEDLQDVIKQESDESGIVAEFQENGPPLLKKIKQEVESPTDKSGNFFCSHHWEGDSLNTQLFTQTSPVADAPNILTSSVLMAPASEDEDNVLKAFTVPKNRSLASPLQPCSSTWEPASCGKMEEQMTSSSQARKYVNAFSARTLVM
Sequence of Oxysterols receptor LXR-alpha (Homo sapiens) (Q13133 whole entry, looked up, the tested form may be a part): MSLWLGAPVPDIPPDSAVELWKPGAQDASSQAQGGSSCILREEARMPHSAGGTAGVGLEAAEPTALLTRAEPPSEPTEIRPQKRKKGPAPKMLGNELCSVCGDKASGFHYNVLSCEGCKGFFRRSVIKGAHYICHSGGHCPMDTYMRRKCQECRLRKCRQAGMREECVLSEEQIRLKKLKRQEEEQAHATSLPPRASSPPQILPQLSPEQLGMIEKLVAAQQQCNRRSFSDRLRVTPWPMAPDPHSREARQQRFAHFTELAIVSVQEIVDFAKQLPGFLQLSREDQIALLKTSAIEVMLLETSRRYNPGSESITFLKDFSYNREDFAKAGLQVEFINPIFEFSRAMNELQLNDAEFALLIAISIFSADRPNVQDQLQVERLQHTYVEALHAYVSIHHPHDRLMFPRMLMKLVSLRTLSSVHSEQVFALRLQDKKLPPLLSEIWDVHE
Sequence of Nuclear respiratory factor 1 (Homo sapiens) (Q16656 whole entry, looked up): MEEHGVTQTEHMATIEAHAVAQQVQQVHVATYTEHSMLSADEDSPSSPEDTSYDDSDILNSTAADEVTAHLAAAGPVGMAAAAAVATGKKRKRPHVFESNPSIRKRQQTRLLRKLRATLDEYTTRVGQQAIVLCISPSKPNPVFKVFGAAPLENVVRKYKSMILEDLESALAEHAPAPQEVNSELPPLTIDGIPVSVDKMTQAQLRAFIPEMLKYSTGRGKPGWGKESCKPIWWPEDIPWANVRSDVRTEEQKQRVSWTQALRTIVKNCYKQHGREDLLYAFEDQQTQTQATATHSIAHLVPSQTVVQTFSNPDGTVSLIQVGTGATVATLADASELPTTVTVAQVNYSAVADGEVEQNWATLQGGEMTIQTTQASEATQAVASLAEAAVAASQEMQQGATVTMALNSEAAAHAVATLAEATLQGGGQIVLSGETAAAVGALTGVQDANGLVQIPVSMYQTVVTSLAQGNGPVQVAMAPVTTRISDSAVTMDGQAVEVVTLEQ
Sequence of Hepatocyte nuclear factor 4-alpha (Homo sapiens) (P41235 whole entry, looked up, the tested form may be a part): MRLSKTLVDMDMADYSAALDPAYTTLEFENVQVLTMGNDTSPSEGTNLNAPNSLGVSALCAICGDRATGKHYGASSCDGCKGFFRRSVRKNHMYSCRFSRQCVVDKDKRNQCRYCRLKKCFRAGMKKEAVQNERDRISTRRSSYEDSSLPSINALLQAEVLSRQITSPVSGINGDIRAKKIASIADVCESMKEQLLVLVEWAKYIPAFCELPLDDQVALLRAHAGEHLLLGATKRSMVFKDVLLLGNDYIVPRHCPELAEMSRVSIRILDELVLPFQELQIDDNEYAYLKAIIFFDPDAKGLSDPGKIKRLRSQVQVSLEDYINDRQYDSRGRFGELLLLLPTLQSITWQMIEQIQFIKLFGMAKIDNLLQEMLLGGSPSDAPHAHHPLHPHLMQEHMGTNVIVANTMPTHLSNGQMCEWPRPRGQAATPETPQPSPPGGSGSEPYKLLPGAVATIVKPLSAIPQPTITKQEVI
Sequence of X-box-binding protein 1 (Homo sapiens) (P17861 whole entry, looked up, the tested form may be a part): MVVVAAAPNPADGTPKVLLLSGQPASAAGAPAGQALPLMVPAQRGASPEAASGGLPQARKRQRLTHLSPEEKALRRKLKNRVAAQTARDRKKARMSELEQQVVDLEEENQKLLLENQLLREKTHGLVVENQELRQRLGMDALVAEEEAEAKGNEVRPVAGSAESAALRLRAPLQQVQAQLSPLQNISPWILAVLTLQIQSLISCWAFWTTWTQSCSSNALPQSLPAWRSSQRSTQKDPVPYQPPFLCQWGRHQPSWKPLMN
Sequence of Estrogen receptor (Homo sapiens) (P03372 whole entry, looked up, the tested form may be a part): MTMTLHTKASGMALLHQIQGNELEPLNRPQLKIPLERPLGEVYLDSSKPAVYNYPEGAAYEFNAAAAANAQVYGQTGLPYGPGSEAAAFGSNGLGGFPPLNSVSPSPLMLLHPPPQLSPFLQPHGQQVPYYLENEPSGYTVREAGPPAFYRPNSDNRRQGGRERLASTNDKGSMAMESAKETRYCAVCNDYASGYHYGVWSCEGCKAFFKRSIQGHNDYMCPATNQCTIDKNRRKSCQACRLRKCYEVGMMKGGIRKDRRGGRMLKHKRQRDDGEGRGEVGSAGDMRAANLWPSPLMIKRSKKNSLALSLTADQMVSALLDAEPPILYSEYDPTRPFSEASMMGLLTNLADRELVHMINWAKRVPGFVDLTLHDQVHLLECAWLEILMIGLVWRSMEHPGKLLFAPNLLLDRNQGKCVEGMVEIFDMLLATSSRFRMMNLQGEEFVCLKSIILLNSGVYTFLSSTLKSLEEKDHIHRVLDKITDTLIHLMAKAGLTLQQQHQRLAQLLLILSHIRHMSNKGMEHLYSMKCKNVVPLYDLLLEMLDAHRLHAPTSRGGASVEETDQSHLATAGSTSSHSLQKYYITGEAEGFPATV
Sequence of Oxysterols receptor LXR-beta (Homo sapiens) (P55055 whole entry, looked up, the tested form may be a part): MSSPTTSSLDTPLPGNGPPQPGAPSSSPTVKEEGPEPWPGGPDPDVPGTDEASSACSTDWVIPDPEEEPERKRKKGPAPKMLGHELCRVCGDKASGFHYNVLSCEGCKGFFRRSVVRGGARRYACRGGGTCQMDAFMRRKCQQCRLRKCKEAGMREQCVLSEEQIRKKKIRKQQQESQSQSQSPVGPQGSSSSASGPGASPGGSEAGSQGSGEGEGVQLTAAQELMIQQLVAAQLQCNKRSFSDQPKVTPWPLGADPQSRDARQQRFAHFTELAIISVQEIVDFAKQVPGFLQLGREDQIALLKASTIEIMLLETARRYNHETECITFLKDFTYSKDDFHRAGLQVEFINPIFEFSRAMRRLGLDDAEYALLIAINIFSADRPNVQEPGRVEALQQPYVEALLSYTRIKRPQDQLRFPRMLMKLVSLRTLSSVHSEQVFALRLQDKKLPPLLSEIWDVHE
Sequence of Nuclear receptor subfamily 1 group I member 3 (Homo sapiens) (Q14994 whole entry, looked up, the tested form may be a part): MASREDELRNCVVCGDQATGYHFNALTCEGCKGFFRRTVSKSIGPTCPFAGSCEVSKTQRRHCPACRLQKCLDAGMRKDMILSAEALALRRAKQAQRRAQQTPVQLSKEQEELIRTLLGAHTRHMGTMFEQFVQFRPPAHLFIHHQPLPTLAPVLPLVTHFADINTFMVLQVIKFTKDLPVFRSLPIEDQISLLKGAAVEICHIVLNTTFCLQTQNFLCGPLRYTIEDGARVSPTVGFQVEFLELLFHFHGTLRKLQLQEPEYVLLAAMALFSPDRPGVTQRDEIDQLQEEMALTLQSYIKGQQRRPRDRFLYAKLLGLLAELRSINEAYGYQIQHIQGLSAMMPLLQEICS

As for `CCCCCCCC/C=C\CCCCCCCC(=O)O`, the compound was classed as inactive in [1], in [2], in test [3], in test [4], in [5] and in test [6]. The result in [7], in test [8], in [9], in test [10] and in [11] was inactive.

Consider `CC1=CC[C@H](C(C)C)C=C1`, for which the call in test [1], in test [2], in test [12], in [4], in test [13] and in test [14] was inactive. Besides, the compound was classed as inactive in test [6], in [7], in [15], in test [9], in test [16] and in test [10]. Further, in test [11], the outcome was inactive.

As to `CCCCC/C=C\C/C=C\CCCCCCCC(=O)OC`, the compound was called inactive in test [1], in [2], in test [12], in [15], in test [8] and in test [9]. Moreover, the AC50 in test [10] is 162 µM (active); in [11] it was 171 µM (active).

On to `COC(=O)/C=C\C(=O)O`, for which the compound was classed as inactive in [1], in [2], in [7], in test [15], in test [8] and in test [10]. Moreover, the call in test [11] was inactive.

Take `COC(=O)c1ccc2cc(C(=O)OC)ccc2c1`: the outcome in test [1], in [2], in [3], in test [17], in test [4] and in test [18] was inactive. In addition, the outcome in [6], in test [7], in test [15], in [8], in test [9] and in [10] was inactive. Further, the compound was called inactive in test [11].

On to `CC(C)CCCC(C)CC=O` (configuration not stated), for which the compound was called inactive in [1], in test [2], in [3], in test [4], in test [13] and in test [15]. The compound was called inactive in [8], in test [9], in test [16] and in test [11].

For orientation: AC50 means the midpoint of the concentration-response curve, whichever way the signal moves.

Values taken from PubChem BioAssay (EPA / NIEHS).
